From PubChem BioAssay (EPA / NIEHS)
Records with an inconclusive call do not appear. The source holds several records for some structures; these can differ, active in one and inactive in another. The source made the active and inactive calls. Rule for the calls, unless noted: active = hit-call score of the fitted dose curve at least 0.9, where 1 is the maximum; inconclusive = response in the unintended direction; inactive = score below 0.9.

molecular target: Estrogen receptor (Homo sapiens) (UniProt P03372); assay: CCTE_Deisenroth_AIME_384WELL_LUC_Inactive: CCTE's 384-well Estrogen Receptor Transactivation Assay without AIME metabolic competence (ERTA luciferase; metabolism negative), Deisenroth Lab (AID 2284038);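 note: VM7Luc4E2 breast cells given medium preincubated 2 h with S9-free microspheres; hits raise estrogen receptor luciferase signal so potencies reflect agonists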
Sequence (P03372 whole entry, looked up): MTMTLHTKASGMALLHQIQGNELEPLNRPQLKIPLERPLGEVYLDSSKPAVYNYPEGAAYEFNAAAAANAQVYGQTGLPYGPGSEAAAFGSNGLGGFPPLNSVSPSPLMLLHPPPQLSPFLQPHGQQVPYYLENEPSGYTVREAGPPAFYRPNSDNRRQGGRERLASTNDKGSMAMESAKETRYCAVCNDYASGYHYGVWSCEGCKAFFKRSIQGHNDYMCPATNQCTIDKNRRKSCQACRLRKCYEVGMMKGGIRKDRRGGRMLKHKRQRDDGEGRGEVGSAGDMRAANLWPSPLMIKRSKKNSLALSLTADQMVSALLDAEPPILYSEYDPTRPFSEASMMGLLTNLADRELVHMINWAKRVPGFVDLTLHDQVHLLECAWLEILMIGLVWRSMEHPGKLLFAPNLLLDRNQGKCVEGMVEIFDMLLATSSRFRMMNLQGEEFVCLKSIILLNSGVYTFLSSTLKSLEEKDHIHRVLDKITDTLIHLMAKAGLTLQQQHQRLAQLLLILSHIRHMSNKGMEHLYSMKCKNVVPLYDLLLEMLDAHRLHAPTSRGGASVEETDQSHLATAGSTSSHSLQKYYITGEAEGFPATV
Outline: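 Metabolism-negative mode: AIME lids stamped in alginate-water, no hepatic S9. 2 h chemical incubation → medium onto VM7Luc4E2 ERTA, 24 h. Readout luciferase luminescence; gain-of-signal fit vs 17beta-estradiol. Conc. 0.002 - 200 uM.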

Compound	outcome	AC50
CCOc1ccc2c(c1)C(C)=CC(C)(C)N2	inactive	–
Cc1cc(=O)[nH]c(=S)[nH]1	inactive	–
CCCCCCCCCCO	inactive	–
Cc1ccc(C)c(C)c1	inactive	–
O=c1[nH]cc(F)c(=O)[nH]1	inactive	–
CC(=O)Oc1ccccc1C(=O)O	inactive	–
Cc1ccc(N(C)C)cc1	inactive	–
CC1(C)NC(=O)NC1=O	inactive	–
Nc1ccc2c(c1)C(=O)c1ccccc1C2=O	–	11.2 µM (active)
Cc1cccc([N+](=O)[O-])c1C	inactive	–
C[Si]1(C)O[Si](C)(C)O[Si](C)(C)O[Si](C)(C)O1	inactive	–
CCCCCCCCCCCCCCCCCC(=O)O	inactive	–
Cc1ccc2ncccc2c1	inactive	–
CCCc1cc(=O)[nH]c(=S)[nH]1	inactive	–
COc1cc(C=O)ccc1O	inactive	–
O=c1c(O)c(-c2ccc(O)c(O)c2)oc2cc(O)cc(O)c12	–	139 µM (active)
CC1(C)CC(N=C=O)CC(C)(CN=C=O)C1 (stereo not given)	inactive	–

Compound	outcome	AC50
CCCCCCC(=O)OCC	inactive	–
CN1CCCC1=O	inactive	–
CCCCOC(=O)CCCCCCCCC(=O)OCCCC	inactive	–
COCCOCCOC	inactive	–
NCCO	inactive	–
COc1ccc(C)cc1N	inactive	–
Cc1cccc(C)c1O	inactive	–
CNC(=O)[C@H]1O[C@@H](n2cnc3c(NCc4cc(Cl)ccc4OCc4cc(C)no4)ncnc32)[C@H](O)[C@@H]1N	inactive	–
Cc1ccc(C)c(O)c1C	inactive	–
Cc1ccc(C(C)C)c(O)c1	inactive	–
C[C@]12C=CC(=O)C=C1CC[C@@H]1[C@@H]2C(=O)C[C@@]2(C)[C@H]1CC[C@]2(O)C(=O)CO	inactive	–
CCNc1cccc(C)c1	inactive	–
CCCCCC(=O)O	inactive	–
CC1=C(/C=C/C(C)=C/C=C/C(C)=C/CO)C(C)(C)CCC1	inactive	–
C=CCc1ccc(O)c(OC)c1	inactive	–
Clc1cc(Cl)c(Cl)cc1Cl	inactive	–
CCCCCCCC=O	–	25.7 µM (active)

test system: not listed separately; assay: CCTE_Deisenroth_AIME_384WELL_CTox_Inactive: Cytotoxicity Assessment (CTOX) in CCTE's 384-well Estrogen Receptor Transactivation Assay without AIME metabolic competence (metabolism negative), Deisenroth Lab (AID 2284039);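 note: cell viability via live-cell protease substrate cleaved to fluorescent probe; cells exposed 24 h to medium preincubated 2 h with alginate-water beads without S9; loss of fluorescence signal means loss of viability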
Outline: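 Fluorescent protease-substrate viability readout after 24 h exposure of VM7Luc4E2 cells to conditioned medium. Chemicals (0.002–200 uM) first sat 2 h over alginate-water beads, no S9. Data fitted bidirectionally, loss of signal meaning viability loss.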

Compound	outcome	AC50
CCOc1ccc2c(c1)C(C)=CC(C)(C)N2	inactive	–
Cc1cc(=O)[nH]c(=S)[nH]1	inactive	–
O=c1[nH]cc(F)c(=O)[nH]1	inactive	–
Cc1ccc(N(C)C)cc1	inactive	–
CC1(C)NC(=O)NC1=O	inactive	–
Cc1cccc([N+](=O)[O-])c1C	inactive	–
C[Si]1(C)O[Si](C)(C)O[Si](C)(C)O[Si](C)(C)O1	inactive	–
CCCCCCCCCCCCCCCCCC(=O)O	inactive	–
CCCc1cc(=O)[nH]c(=S)[nH]1	inactive	–
O=c1c(O)c(-c2ccc(O)c(O)c2)oc2cc(O)cc(O)c12	–	54.5 µM (active)
CNCc1cc(F)ccc1Oc1ccc(Cl)c(Cl)c1	–	19.8 µM (active)
CN1CCCC1=O	inactive	–
CCCCOC(=O)CCCCCCCCC(=O)OCCCC	inactive	–
COCCOCCOC	inactive	–
NCCO	inactive	–
Cc1cccc(C)c1O	inactive	–
Cc1ccc(C)c(O)c1C	inactive	–
C[C@]12C=CC(=O)C=C1CC[C@@H]1[C@@H]2C(=O)C[C@@]2(C)[C@H]1CC[C@]2(O)C(=O)CO	inactive	–
CCNc1cccc(C)c1	inactive	–
CCCCCC(=O)O	inactive	–
CC1=C(/C=C/C(C)=C/C=C/C(C)=C/CO)C(C)(C)CCC1	inactive	–
C=CCc1ccc(O)c(OC)c1	inactive	–

test system: not listed separately; assay: CCTE_Shafer_MEA_dev_active_electrodes_number: CCTE's Neural Network Formation Assay for Number of Active Electrodes, Shafer Lab (AID 2284040);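 for AC50: potency for loss of active electrodes versus DMSO so lower counts are hits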
Outline: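 Developing rat cortical networks on MEAs, exposed DIV 0–12. Value is the AUC of active-electrode counts (≥5 spikes/min) from days 5, 7, 9, 12, relative to DMSO.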

Compound	outcome	AC50
Cc1cc(=O)[nH]c(=S)[nH]1	inactive	–
OC[C@@H](O)[C@@H](O)[C@H](O)[C@H](O)CO	inactive	–
O=c1[nH]cc(F)c(=O)[nH]1	–	2.59 µM (active)
CC(=O)Oc1ccccc1C(=O)O	inactive	–
C[Si]1(C)O[Si](C)(C)O[Si](C)(C)O[Si](C)(C)O1	inactive	–
CCCc1cc(=O)[nH]c(=S)[nH]1	inactive	22.9 µM (active)
CC(C)c1ccc(C(=O)N=C(N)N)cc1S(C)(=O)=O	inactive	–
FC(F)(F)C(F)(F)C(F)(F)C(F)(F)C(F)(F)C(F)(F)CCI	inactive	–
C=CCc1ccc(O)c(OC)c1	inactive	–

molecular target: Estrogen receptor (Homo sapiens) (UniProt P03372); assay: CCTE_Deisenroth_AIME_384WELL_LUC_Shift: CCTE's 384-well Estrogen Receptor Transactivation Assay with AIME metabolic competence data shift (ERTA luciferase; difference in metabolism positive and negative), Deisenroth Lab (AID 2284041; active = hit-call score of the fitted dose curve at least 0.9, where 1 is the maximum; inactive = score below 0.9;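 note: shift is response with S9 minus without S9 so positive means metabolism raised ER signal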)
Outline: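 Test chemicals (0.002–200 uM, 10-point) were pre-incubated 2 h with alginate microspheres containing phenobarbital/beta-naphthoflavone-induced male Sprague Dawley rat liver S9 or water, then medium was transferred to VM7Luc4E2 cells for 24 h luciferase readout; shift = S9-positive minus S9-negative normalized response.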

Compound	outcome	AC50
Cc1cc(=O)[nH]c(=S)[nH]1	inactive	–
CCCCCCCCCCO	inactive	–
Cc1ccc(C)c(C)c1	inactive	–
O=c1[nH]cc(F)c(=O)[nH]1	inactive	–
CC(=O)Oc1ccccc1C(=O)O	inactive	–
Cc1ccc(N(C)C)cc1	inactive	–
CC1(C)NC(=O)NC1=O	inactive	–
Nc1ccc2c(c1)C(=O)c1ccccc1C2=O	–	3.51 µM (active)
Cc1cccc([N+](=O)[O-])c1C	inactive	–
C[Si]1(C)O[Si](C)(C)O[Si](C)(C)O[Si](C)(C)O1	inactive	–
CCCCCCCCCCCCCCCCCC(=O)O	inactive	–
Cc1ccc2ncccc2c1	inactive	–
CCCc1cc(=O)[nH]c(=S)[nH]1	inactive	–
COc1cc(C=O)ccc1O	inactive	–
O=c1c(O)c(-c2ccc(O)c(O)c2)oc2cc(O)cc(O)c12	–	13.5 µM (active)
CC1(C)CC(N=C=O)CC(C)(CN=C=O)C1 (stereo not given)	inactive	–
CNCc1cc(F)ccc1Oc1ccc(Cl)c(Cl)c1	inactive	–

Compound	outcome	AC50
CCCCCCC(=O)OCC	inactive	–
CN1CCCC1=O	inactive	–
CCCCOC(=O)CCCCCCCCC(=O)OCCCC	inactive	–
COCCOCCOC	inactive	–
NCCO	inactive	–
COc1ccc(C)cc1N	inactive	–
Cc1cccc(C)c1O	inactive	–
CNC(=O)[C@H]1O[C@@H](n2cnc3c(NCc4cc(Cl)ccc4OCc4cc(C)no4)ncnc32)[C@H](O)[C@@H]1N	inactive	–
Cc1ccc(C)c(O)c1C	inactive	–
Cc1ccc(C(C)C)c(O)c1	inactive	–
C[C@]12C=CC(=O)C=C1CC[C@@H]1[C@@H]2C(=O)C[C@@]2(C)[C@H]1CC[C@]2(O)C(=O)CO	inactive	–
CCNc1cccc(C)c1	inactive	–
CCCCCC(=O)O	inactive	–
CC1=C(/C=C/C(C)=C/C=C/C(C)=C/CO)C(C)(C)CCC1	inactive	–
C=CCc1ccc(O)c(OC)c1	inactive	–
Clc1cc(Cl)c(Cl)cc1Cl	inactive	–
CCCCCCCC=O	–	15.6 µM (active)
